Test results as given in PubChem BioAssay AID445 (National Center for Advancing Translational Sciences (NCATS), 2006).
The campaign covered roughly 110,000 compounds. About 40 (0.04%) were called active. Inconclusive results (about 22%) are left out. The call rests on the fitted dose curve; in most records, active means well fitted curve in the direction sought with a large enough effect in the signal ratio (not every such curve was filed as active); inconclusive means small, poorly fitted or top-dose-only effect, or a change in a side signal; inactive means flat fitted curve, though single readings scatter; the % refers to the signal ratio. Many of the other results were omitted from the sample, so actives are more common in it than they were.

test: IkB Signaling; details: ABC-DLBCL IkBa-CBG/CBR dual luciferase ratio, 4 h; series mostly up to 57.1 µM
Source text: NIH Molecular Libraries Screening Centers Network [MLSCN]
NIH Chemical Genomics Center [NCGC]
Nuclear factor kappa-B (NF-kappa-B) plays an important role in normal B cell development and survival. Diffuse large B cell lymphoma (DLBCL) is the most commonly observed type of non-Hodgkin's lymphoma. Gene expression analysis has identified an activated B cell-like subtype of DLBCL (ABC-DLBCL) which expresses known NF-kappa-B target genes. […] However, targets upstream of IKK have been largely unexplored and so nodes upstream of IKK in the NF-kappa-B pathway remain untested due to the lack of chemical probes.
A cell-sensor assay for I-kappa-B-alpha stabilization was developed with NIH investigator Dr. R. Eric Davis in Dr. Louis M. Staudt's laboratory. The assay uses green (CBG68) and red (CBR) emitting beetle luciferases [Chroma-Glo(TM) developed by Promega Corp.] where the green luciferase is fused to I-kappa-B-alpha and the red luciferase is present in its native state. Both luciferase genes are stably present in the OCI-Ly3 human ABC DLBCL cell line, but their expression is under the control of tetracycline-inducible promoters. Following the addition of doxycycline to induce expression of the luciferases, the green luminescence in control cultures rises only slowly because the CBG fusion partner I-kappa-B-alpha is targeted by IKK activity for rapid degradation. In contrast, green luminescence rises rapidly in the presence of proteasome inhibitors or IKK inhibitors. The rise in red luminescence of CBR is not affected by proteasome or IKK inhibitors, and serves as normalization for cell number and nonspecific effects. Compounds were screened as a concentration-titration series that ranged from 57 uM to 0.7 nM.
NCGC Assay Protocol Summary:
Cells were seeded in 1536-well plates at 5000 cells/3ul in IMDM medium containing 0.5% FBS, w/o phenol red, L-glutamine, 25 mM HEPES, 3 mg/ml sodium bicarbonate. After centrifugation for 1 min. at 1000 rpm, 23 nl of compounds or DMSO were delivered to each well using a pin tool. Then 1ul 80ng/ml doxycycline was dispensed into white solid 1536-well plates and the plates were incubated at 37C/5% C02 in a cell incubator for 4 hrs. Then 4 ul Chroma-Glo luminescent substrate mix (Promega) was added to each well. The plate was incubated at R.T. for 10-15 min. The plates were measured on a ViewLux plate reader for green luminescence (540/20 nm filter) and red luminescence (618/8 nm filter). The green and red luminescent signals were corrected for red and green luminescence filter overlap using previously determined filter calibration constants (determined using the procedure outlined in the Promega Technical Manual). The %Activity was determined from the ratio of corrected green/red luminescent values. Green luminescent and ratio %Activity was determined by normalizing to the difference in signal between basal cells (0% Activity) and cells incubated with 10 uM of the proteasome inhibitor MG-132 (100% Activity). Red luminescent %Activity was normalized to the difference between red luminesence in basal cells (0%Activity) and zero luminescence (-100% Activity).
Concentration-response curves were fitted to the signals arising from the green luminescence (I-kappa-B-alpha-luciferase fusion; IkB-luc) and the red luminescence (unfused luciferase; luc) as well as the calculated ratio. The concentration-effect curves were then classified based on curve quality (r2), response magnitude and degree of measured activity. Compounds were then categorized based on their concentration-response curves for all three datasets (Ikb-luc, luc and ratio).
Keywords: IKK, I-kappa-B, IkB, IkBa, cytotoxicity, luminescence, MLSMR, MLSCN, NIH Roadmap, qHTS, NCGC

Potency, inactive:
CCc1ccccc1NC(=O)c1ccc2c(c1)CCN2S(C)(=O)=O
CN1C(=O)c2[nH]nc(-c3ccc(F)cc3)c2C1c1ccccn1 (stereo unspecified)
O=c1cc(CSc2ncn[nH]2)[nH]c2ccc(F)cc12
COc1ccc(-n2c(C)nc3c(cnn3-c3ccc(F)cc3)c2=O)cc1
Cc1ccc(-c2nc(Cn3c(=O)cc(-c4ccccc4)c4c(C)nn(C)c43)c(C)o2)cc1
Cc1ccc(N(C)C(=O)C2CCN(S(=O)(=O)c3ccc4c(c3)CCCN4C(=O)C3CCC3)CC2)cc1
COc1ccc(-c2nc3c4ccccc4n(CC(=O)Nc4ccc(C(C)=O)cc4)c(=O)n3n2)cc1
COc1ccc(NC(=O)C2CCN(c3ccc(Sc4ccc(C)cc4)nn3)CC2)c(OC)c1
Cc1ccccc1CNC(=O)CCCn1nc(C)c2sc3ccccc3c2c1=O
O=C(c1ccc2c(c1)N(Cc1ccccc1F)C(=O)c1ccccc1S2(=O)=O)N1CCOCC1
Cc1cc(OCC(=O)NCC2(N(C)C)CCCCC2)cc(C)c1Cl
CCS(=O)(=O)c1nc(S(=O)(=O)c2ccc(C)cc2)c(NCc2ccc(Cl)cc2)s1
Cn1c(=O)c2c(ncn2CC(=O)Nc2cccc(C(F)(F)F)c2)n(C)c1=O
Cn1c(=O)oc2cc(S(=O)(=O)CCC(=O)NCCc3ccc(Cl)cc3)ccc21
Cc1ccc(C)c(NC(=O)C2CCCN(S(=O)(=O)c3cn(C)cn3)C2)c1 (stereo unspecified)
Cc1ccc(NC(=O)c2oc3ccccc3c2NC(=O)Cc2cccs2)cc1
O=C(Nc1ccc(-c2nc3cc(NC(=O)c4ccccc4Cl)ccc3o2)cc1)c1ccccc1Cl
COC(=O)c1cc2occc2n1Cc1nc(-c2ccccc2C)oc1C
O=C(CCn1c(=O)c2ccccc2n(Cc2ccc(Cl)cc2)c1=O)NCc1ccc2c(c1)OCO2
Cc1cc(C)n(-c2ccc(Cl)c(C(=O)O)n2)n1
CN(C)CCN(Cc1ccccc1)S(=O)(=O)c1csc(C(N)=O)c1
CCC1CCCCN1Cc1c(O)ccc2c(=O)c(Oc3ccccc3Cl)c(C(F)(F)F)oc12 (stereo unspecified)
Cc1ccc2ncc(C(=O)Nc3ccc(OC(F)(F)F)cc3)c(=O)n2c1
COC(=O)c1ccccc1NC(=O)c1ccc(COc2ccccc2Cl)o1
CCOC(=O)c1c(C)[nH]c(C)c1S(=O)(=O)NCC(=O)NCc1cccc(C)c1
Cc1ccc(Cl)cc1N1CCN(C(=O)c2cn(C)c3ccc(S(=O)(=O)N(C)C4CCCCC4)cc3c2=O)CC1
CCCCOC(=O)CSc1ncnc2sc3c(c12)CCC(C)C3 (stereo unspecified)
COc1ccc(CCNC(=O)Cn2c(=O)cc(C(F)(F)F)c3c(C)nn(C)c32)c(OC)c1
CCOc1ccc(-c2cc3nc(C4CCN(C(=O)OC(C)(C)C)CC4)c(C(=O)Nc4ccc(C(=O)OC)cc4)cn3n2)cc1
CCOC(=O)C1CCN(S(=O)(=O)c2ccc3c(c2)N(C)C(=O)CC(=O)N3C)CC1
Cc1cccc(Cn2c(=O)n(CCC(=O)NCCc3ccc(Cl)cc3)c(=O)c3sccc32)c1
CCOC(=O)c1cccc(NC(=O)Cn2cnc3nc4c(cc3c2=O)CCCC4)c1
CSc1ccc(C2c3c(oc4ccccc4c3=O)C(=O)N2CCCN2CCOCC2)cc1 (stereo unspecified)
CCN(CC)c1ccc(NC(=O)Cn2nc3c(cc2=O)CCCC3)c(C)c1
CCC(=O)N1CCc2cc(S(=O)(=O)NC(Cc3ccccc3)C(=O)NCc3ccccc3)ccc21 (stereo unspecified)
COc1ccc(-c2nc3sc(CCNC(=O)C(C)(C)C)c(C)n3n2)cc1
CCOc1cccc2sc(N3CCN(C(=O)C4CC4)CC3)nc12
CCc1nn(CC(=O)Nc2cc(C)cc(C)c2)c(=O)c2cc3sccc3n12
Cc1cccc(NC(=O)CSc2nc3c(oc4ccccc43)c(=O)n2-c2ccc(F)cc2)c1
Cc1ccc(Cn2c(CCCNC(=O)C3CCCCC3)nc3ccccc32)cc1
Cc1cccc(NC(=O)CSc2nc(-c3ccco3)cc(C(F)(F)F)n2)c1C
O=C(NCCc1ccccc1)C(=O)NCC(c1ccco1)S(=O)(=O)c1ccccc1 (stereo unspecified)
O=C(CCc1nc(CN2CCN(S(=O)(=O)c3ccc(Cl)cc3)CC2)no1)N1CCCCC1
Cc1ccc(C)c(N2C(=O)N(Cc3c(F)cccc3Cl)c3ccccc3S2(=O)=O)c1
CCn1cc(C(=O)N(C)Cc2ccccc2)c(=O)c2cc(S(=O)(=O)N3CCCCCC3)ccc21
Cc1ccccc1-c1nc(CS(=O)(=O)CC(=O)NC(C)c2ccccc2)c(C)o1 (stereo unspecified)
CCOc1ccc2nc(N3CCCC(C(=O)Nc4cc(C)ccc4C)C3)sc2c1 (stereo unspecified)
CCC1CN(S(=O)(=O)c2cc(-c3cc(C)no3)ccc2C)c2cc(C)ccc2O1 (stereo unspecified)
CC(C)c1ccc(NC(=O)Cn2c3ncccc3c(=O)n2-c2ccccc2)cc1
Cc1ccc(-c2nn(CCC(=O)Nc3ccc(OC(F)(F)F)cc3)c(=O)c3ccccc23)cc1
COc1ccc(-c2onc(C)c2C)cc1S(=O)(=O)NCc1cccs1
COC(=O)c1c(NC(=O)c2cc(=O)c3c(C)cc(C)cc3o2)sc2c1CCCC2
O=c1cc(-c2ccccc2)n2c(SCc3ccccc3)nnc2[nH]1
Cc1cccc(NC(=O)Cn2c(C(F)(F)F)nc3ccccc32)c1C
CC1CCN(S(=O)(=O)c2ccc3c(c2)N(CC(=O)NCc2ccccc2Cl)C(=O)CO3)CC1
COc1ccc(C)cc1NC(=O)C(=O)NCCc1sc(-c2cccc(C)c2)nc1C
CCOC(=O)c1ccc(NC(=O)c2c(NCc3cccc(OC)c3)sc3c2CCC3)cc1
COc1ccc(NC(=O)C2CCCN(S(=O)(=O)c3cccc4nonc34)C2)cc1Cl (stereo unspecified)
Cc1csc2nc(COC(=O)c3ccccc3NC(=O)c3ccccc3Cl)cc(=O)n12
COc1ccccc1NC(=O)C1=C(C)Nc2ncnn2C1c1sccc1C (stereo unspecified)
Cc1ccc(-c2cnc(C3CC3)o2)cc1S(=O)(=O)Nc1cccc(C)c1C
